What was measured:
[1] = target: T1, Serine/threonine-protein kinase Nek9 (Homo sapiens) (UniProt Q8TD19); conditions: at 1 µM;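 also: each value is a mean percent inhibition of NEK9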
T1 sequence (whole entry): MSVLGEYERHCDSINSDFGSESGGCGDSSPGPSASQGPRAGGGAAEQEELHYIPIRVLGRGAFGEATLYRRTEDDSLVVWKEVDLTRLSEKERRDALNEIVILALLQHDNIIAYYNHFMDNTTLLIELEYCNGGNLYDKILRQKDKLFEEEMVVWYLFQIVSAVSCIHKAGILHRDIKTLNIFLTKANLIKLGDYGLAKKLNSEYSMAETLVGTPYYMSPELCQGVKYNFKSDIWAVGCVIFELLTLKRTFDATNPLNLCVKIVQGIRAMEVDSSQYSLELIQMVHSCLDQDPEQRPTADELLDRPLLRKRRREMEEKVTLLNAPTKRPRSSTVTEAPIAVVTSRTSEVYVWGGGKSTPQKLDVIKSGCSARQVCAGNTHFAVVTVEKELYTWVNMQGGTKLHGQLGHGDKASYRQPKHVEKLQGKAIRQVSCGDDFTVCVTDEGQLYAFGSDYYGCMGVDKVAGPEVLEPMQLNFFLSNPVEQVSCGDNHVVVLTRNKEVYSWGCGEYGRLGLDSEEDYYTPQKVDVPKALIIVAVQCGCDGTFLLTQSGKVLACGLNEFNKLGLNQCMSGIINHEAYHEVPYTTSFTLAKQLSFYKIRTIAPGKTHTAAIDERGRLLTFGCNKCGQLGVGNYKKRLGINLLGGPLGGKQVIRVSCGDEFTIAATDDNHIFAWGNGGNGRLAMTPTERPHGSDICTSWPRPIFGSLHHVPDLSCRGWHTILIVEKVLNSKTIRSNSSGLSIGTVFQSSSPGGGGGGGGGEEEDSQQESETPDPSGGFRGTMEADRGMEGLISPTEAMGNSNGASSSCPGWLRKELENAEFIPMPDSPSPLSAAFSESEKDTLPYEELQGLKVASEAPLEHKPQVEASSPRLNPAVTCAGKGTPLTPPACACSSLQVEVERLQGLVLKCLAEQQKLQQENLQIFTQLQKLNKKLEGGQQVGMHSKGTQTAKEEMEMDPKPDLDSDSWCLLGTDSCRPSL

[2] = target: Serine/threonine-protein kinase PLK1 (Homo sapiens) (UniProt P53350); conditions: at 0.1 µM
Serine/threonine-protein kinase PLK1 (Homo sapiens), sequence (P53350 whole entry): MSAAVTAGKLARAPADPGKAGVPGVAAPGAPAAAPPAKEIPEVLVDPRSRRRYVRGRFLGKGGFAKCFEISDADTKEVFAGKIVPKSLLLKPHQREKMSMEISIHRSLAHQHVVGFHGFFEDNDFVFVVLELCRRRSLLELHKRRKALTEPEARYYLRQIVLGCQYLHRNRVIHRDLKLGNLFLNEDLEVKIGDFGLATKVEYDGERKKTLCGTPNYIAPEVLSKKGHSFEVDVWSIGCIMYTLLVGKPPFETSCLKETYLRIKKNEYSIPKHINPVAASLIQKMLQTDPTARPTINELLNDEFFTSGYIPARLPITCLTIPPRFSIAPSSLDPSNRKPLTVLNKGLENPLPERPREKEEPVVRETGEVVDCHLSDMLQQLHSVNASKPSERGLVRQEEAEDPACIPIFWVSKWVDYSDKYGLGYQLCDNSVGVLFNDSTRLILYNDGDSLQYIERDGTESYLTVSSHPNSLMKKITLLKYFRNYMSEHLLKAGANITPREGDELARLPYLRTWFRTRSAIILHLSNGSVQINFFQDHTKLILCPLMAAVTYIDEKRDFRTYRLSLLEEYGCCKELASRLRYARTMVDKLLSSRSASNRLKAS

[3] = target: Serine/threonine-protein kinase PLK1 (Homo sapiens) (UniProt P53350); conditions: at 1 µM
[4] = target: T2, Dual specificity protein kinase TTK (Homo sapiens) (UniProt P33981); conditions: at 0.1 µM
T2 sequence (whole entry): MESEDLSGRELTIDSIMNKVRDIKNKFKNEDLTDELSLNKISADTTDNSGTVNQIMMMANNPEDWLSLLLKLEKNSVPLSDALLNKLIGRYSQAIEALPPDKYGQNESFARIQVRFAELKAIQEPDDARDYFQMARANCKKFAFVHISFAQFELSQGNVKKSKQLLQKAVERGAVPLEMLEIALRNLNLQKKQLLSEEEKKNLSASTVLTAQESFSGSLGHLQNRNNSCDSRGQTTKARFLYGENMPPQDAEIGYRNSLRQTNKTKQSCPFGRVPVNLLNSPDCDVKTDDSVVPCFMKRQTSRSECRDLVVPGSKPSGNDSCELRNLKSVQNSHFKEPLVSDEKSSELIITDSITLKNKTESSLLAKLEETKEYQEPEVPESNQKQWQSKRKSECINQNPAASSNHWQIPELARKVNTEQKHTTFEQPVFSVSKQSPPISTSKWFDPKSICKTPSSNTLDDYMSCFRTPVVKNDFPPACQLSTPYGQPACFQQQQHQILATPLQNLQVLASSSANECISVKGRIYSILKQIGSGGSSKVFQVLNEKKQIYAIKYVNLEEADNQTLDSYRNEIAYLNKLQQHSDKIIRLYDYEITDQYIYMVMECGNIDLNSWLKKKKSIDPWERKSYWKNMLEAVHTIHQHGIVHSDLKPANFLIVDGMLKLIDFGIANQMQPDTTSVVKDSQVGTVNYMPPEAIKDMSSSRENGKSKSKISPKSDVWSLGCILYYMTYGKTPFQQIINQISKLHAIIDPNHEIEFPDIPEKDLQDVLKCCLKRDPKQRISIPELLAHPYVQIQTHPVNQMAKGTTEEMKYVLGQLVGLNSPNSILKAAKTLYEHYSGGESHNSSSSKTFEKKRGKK

[5] = system: T3, Receptor-type tyrosine-protein kinase FLT3 (Homo sapiens), P36888 [D835Y]; conditions: at 1 µM
T3 sequence (whole entry): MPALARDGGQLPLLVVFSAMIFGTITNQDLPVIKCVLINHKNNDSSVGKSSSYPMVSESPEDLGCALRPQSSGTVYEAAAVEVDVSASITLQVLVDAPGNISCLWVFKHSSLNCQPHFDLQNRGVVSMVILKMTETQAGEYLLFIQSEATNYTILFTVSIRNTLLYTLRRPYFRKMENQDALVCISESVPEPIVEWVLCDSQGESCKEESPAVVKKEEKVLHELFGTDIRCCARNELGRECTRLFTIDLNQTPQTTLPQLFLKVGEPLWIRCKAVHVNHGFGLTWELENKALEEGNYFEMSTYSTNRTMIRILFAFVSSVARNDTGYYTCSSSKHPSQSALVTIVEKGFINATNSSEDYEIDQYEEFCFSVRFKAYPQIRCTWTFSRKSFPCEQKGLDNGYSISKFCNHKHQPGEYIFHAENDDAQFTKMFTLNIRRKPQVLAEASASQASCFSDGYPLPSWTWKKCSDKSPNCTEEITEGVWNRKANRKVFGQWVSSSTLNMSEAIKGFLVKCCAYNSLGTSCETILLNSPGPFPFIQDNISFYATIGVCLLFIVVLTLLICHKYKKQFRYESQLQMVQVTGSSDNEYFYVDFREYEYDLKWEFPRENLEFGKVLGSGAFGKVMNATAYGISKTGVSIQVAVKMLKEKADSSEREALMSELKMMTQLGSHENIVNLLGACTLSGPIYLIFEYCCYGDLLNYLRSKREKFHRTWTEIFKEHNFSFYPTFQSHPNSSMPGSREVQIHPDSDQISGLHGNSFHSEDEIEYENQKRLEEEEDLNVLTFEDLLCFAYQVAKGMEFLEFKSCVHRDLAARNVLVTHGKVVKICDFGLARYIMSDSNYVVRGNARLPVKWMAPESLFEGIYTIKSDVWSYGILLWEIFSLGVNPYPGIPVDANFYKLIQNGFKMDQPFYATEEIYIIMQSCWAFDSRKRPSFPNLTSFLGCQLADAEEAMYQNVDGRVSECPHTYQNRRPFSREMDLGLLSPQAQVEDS

[6] = target: Vascular endothelial growth factor receptor 3 (Homo sapiens) (UniProt P35916); conditions: at 0.1 µM
Vascular endothelial growth factor receptor 3 (Homo sapiens), sequence (P35916 whole entry): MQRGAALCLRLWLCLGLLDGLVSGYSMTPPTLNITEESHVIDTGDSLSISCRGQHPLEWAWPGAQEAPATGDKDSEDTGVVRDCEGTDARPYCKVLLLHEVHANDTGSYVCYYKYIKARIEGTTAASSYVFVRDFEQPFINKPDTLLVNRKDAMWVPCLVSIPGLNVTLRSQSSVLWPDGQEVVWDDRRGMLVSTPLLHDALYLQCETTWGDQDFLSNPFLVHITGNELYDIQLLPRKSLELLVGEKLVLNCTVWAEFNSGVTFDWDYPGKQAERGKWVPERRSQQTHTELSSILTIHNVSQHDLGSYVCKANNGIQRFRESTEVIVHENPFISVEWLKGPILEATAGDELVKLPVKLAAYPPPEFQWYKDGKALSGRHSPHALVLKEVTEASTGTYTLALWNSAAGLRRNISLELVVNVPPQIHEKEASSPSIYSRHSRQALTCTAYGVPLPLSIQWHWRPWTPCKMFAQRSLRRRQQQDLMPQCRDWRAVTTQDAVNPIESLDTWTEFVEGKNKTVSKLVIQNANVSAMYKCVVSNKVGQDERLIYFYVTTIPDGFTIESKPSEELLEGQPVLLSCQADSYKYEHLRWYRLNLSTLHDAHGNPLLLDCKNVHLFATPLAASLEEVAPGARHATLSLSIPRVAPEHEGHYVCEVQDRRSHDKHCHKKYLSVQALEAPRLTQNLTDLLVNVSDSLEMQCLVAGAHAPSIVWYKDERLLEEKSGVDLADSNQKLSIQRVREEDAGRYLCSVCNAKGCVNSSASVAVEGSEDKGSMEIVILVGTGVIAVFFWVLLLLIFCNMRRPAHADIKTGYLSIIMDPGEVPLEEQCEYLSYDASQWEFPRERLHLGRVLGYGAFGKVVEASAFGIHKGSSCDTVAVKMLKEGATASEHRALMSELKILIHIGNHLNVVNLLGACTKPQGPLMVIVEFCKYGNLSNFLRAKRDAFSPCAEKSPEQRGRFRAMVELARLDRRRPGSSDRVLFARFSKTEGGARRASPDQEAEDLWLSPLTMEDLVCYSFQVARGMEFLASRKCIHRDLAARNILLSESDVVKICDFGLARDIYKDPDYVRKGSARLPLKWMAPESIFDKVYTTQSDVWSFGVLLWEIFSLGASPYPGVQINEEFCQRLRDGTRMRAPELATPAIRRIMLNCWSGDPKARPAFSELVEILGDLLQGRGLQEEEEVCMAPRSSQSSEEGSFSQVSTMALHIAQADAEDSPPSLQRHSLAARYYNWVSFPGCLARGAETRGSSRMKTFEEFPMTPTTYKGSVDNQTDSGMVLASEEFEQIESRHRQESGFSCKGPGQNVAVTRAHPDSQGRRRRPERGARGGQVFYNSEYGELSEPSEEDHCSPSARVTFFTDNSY

[7] = target: Vascular endothelial growth factor receptor 3 (Homo sapiens) (UniProt P35916); conditions: at 1 µM
[8] = target: Macrophage colony-stimulating factor 1 receptor (Homo sapiens) (UniProt P07333); conditions: at 0.1 µM
Macrophage colony-stimulating factor 1 receptor (Homo sapiens), sequence (P07333 whole entry): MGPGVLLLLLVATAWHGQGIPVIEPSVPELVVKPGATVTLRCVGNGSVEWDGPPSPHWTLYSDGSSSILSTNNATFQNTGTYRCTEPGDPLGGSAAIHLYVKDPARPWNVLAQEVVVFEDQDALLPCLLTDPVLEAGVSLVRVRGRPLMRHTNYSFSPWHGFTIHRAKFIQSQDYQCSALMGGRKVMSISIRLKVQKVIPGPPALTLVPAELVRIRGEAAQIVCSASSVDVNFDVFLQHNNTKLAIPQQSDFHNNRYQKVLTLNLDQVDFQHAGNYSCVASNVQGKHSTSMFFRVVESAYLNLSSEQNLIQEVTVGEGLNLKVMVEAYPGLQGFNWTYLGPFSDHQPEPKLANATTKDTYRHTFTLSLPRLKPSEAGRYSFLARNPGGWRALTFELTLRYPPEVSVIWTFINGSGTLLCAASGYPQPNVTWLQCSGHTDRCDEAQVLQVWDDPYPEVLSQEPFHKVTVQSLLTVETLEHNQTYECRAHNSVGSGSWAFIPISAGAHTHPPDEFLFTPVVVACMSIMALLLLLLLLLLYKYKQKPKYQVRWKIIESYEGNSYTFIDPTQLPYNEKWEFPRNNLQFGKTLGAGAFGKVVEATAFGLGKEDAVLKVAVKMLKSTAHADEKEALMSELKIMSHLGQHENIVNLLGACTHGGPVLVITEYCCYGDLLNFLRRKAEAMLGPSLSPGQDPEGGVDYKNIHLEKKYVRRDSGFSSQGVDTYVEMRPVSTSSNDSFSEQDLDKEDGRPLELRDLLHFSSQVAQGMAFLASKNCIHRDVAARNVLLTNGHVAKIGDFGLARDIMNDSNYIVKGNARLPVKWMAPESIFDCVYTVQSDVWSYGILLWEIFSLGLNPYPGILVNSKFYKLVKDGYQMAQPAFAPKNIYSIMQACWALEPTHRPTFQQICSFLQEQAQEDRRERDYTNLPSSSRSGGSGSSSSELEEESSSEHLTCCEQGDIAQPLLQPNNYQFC

[9] = target: Macrophage colony-stimulating factor 1 receptor (Homo sapiens) (UniProt P07333); conditions: at 1 µM
[10] = target: Tyrosine-protein kinase Fyn (Homo sapiens) (UniProt P06241); conditions: at 0.1 µM
Tyrosine-protein kinase Fyn (Homo sapiens), sequence (P06241 2-537 limits assumed): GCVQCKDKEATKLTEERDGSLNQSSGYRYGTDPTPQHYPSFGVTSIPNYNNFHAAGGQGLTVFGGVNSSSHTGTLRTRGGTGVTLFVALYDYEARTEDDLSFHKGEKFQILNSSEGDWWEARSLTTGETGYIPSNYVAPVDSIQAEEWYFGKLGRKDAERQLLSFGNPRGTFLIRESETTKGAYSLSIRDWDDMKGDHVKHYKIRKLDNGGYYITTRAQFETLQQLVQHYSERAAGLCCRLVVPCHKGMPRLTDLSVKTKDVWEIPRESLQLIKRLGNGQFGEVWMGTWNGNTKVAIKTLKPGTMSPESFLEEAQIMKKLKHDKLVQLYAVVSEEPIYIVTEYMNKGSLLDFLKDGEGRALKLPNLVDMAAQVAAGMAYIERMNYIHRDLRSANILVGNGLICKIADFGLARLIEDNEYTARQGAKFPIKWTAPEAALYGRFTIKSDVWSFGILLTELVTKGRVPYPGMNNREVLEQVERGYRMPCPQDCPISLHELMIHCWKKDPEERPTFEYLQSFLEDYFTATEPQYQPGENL

Structure (SMILES)	inhibition [1] [%]	inhibition [2] [%]	inhibition [3] [%]	inhibition [4] [%]	inhibition [5] [%]	inhibition [6] [%]	inhibition [7] [%]	inhibition [8] [%]	inhibition [9] [%]	inhibition [10] [%]
N#Cc1ccc(Oc2nccc(-c3c(-c4ccc(F)cc4)ncn3C3CCNCC3)n2)cc1	9.35	4.8	4.75	8.02	4.07	-3.29	-0.83	0.11	9.12	-0.87
CN1CCN(CCCNc2nc3ccc(Oc4ccc(NC(=O)Nc5cc(C(F)(F)F)ccc5F)cc4)cc3[nH]2)CC1	-1.83	1.78	0.98	1.87	1.66		-0.49	3.57	17.3	-4.47
COc1cc2ncn(-c3cc(OCc4cccs4)c(C(N)=O)s3)c2cc1OC	28.4			4.76	1.62	-6.1	34.7	1.28	11.7	-2.3
c1ccc(-c2n[nH]cc2-c2ccnc(-c3ccc(OCCN4CCOCC4)cc3)c2)nc1		-1.38	-1.28	-2.01	1.73	-0.95	8.44	2.4	8.98	-0.84
COc1cc(Nc2ncc3c(C)nc(-c4cccc(C(F)(F)F)c4)n3n2)cc(OC)c1OC	86.1			8.36	35.8	-1.5	2.6	32.9	79.8	6.79
Fc1ccc(-c2nc3n(c2-c2ccncc2)CCS3)cc1	6.52	3.85	4.09	6.93	-0.91	-8.43		0.95	1.38	0.03
O=C1Nc2ccc(I)cc2C1=Cc1cc(Br)c(O)c(Br)c1	7.24	5.57	9.77	10.4	2.02	0.19	-3.58	4.92	5.58	3
CNC(=O)c1cncc(/C=C/c2c(C)cccc2C)c1	2.51	1.18	0.2	1.49	5.46		-8.92	12	44.4	0.61
C/C(Nc1ccc(S(N)(=O)=O)cc1)=C1/C(=O)Nc2ccccc21	1.67	-0.74	-0.72	8.06	46.8	7.83	32.9	12.1	50.6	1.2
COc1cccc(-n2cnc3c(N/N=C/c4ccncc4)ncnc32)c1	5.21	-1.9	-0.54	0.25	9.6		-4.88	4.43	24.9	-0.06
COc1cc(N2CCN(C(C)C)CC2)ccc1Nc1nc(Nc2ccc(F)cc2C(=O)NC[C@@H](O)CO)c2cc[nH]c2n1	15.3	9.77	38	74		-9.16		1.22	0.02	0.03
CCS(=O)(=O)c1ccc(OC)c(Nc2ncc(-c3ccccc3Cl)o2)c1	6.89	0.86	3.51		17.4	7.55	29.9	9.53	40.3	2.29
C[C@@H](Oc1cc(-n2cnc3ccc(OC4CCN(C)CC4)cc32)sc1C(N)=O)c1ccccc1Cl	97.2			6.06	12.2	-3.01	13.8	3.34	16.3	-3.18
CN(C)c1ccc2c(c1)/C(=C/Nc1ccc(S(N)(=O)=O)cc1)C(=O)N2	4.93	2.05	2.41	5.45	33.6		55	4.82	18.8	2.68
CN(C)CCCNc1nccc(-c2c(-c3ccc(F)cc3)nn3cc(C(F)(F)F)ccc23)n1	0.61	2.56	2.23	2.37	2.47		-6.61	2.1	2.47	-2.36
FC(F)(F)c1cccc(Nc2nccc(-c3cnn4nc(-c5ccccc5)ccc34)n2)c1	8.66	2.06	-0.34	3.1	26.7	-0.18	6.91	-2.73	16.4	0.72
CS(=O)(=O)CCNCc1cc(-c2cc3c(Nc4ccc(OCc5cccc(F)c5)c(Cl)c4)ncnc3s2)cs1	8.5	6.1	8.12	9.23	5.05	1.58	-1.31	7.21	7.82	0.55
COc1cc2ncn(-c3cc(OCCc4ccccc4)c(C(N)=O)s3)c2cc1OC	6.63			1.17	1.07	1.49	21	-0.81	4.7	2.91

Source: ChEMBL document CHEMBL1961873, “Compounds: GSK PKIS; Assays: Nanosyn kinase panel” (2012)
